Assay results as given in PubChem BioAssay (Tox21).
Where “and” joins values, the source holds several entries; their conditions need not be identical. Equal values may be shown once. Inconclusive results are not listed. Some compounds were tested as several samples or in several runs, with calls that do not always agree. Calls of active or inactive are those of the source. Unless noted, calls follow the shape of the dose curve; as a rule, active = well fitted curve in the direction sought with a large enough effect in the repeat runs; inconclusive = weak or mixed curves; inactive = no such curve, though single readings can be large; an effect the other way counts as inactive or inconclusive.

What was measured:
[1] = biological target: Retinoic acid receptor RXR-alpha (Homo sapiens) (UniProt P19793); assay: qHTS assay to identify small molecule agonists of the RXR signaling pathway (AID 1159527; calls by dose curve; also: nearly all actives have a fitted effect of over 35% in size; also: potency is read from the fitted curve at half-maximal effect)
Sequence of Retinoic acid receptor RXR-alpha (Homo sapiens) (P19793 whole entry, looked up): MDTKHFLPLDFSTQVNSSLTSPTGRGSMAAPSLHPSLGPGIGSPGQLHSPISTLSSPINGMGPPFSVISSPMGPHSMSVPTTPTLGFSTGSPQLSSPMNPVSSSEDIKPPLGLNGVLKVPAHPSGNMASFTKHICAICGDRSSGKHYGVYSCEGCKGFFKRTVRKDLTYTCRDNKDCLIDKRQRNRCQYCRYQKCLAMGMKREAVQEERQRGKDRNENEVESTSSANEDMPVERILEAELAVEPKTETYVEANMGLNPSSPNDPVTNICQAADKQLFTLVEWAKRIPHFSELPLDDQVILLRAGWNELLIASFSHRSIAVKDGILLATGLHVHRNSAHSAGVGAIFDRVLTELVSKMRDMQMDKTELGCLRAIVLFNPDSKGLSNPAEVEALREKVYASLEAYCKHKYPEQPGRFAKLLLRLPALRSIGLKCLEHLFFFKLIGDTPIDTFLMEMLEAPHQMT
Procedure, shortened: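 Beta-lactamase reporter assay, agonist format. Engineered HEK 293T line, charcoal-stripped FBS at 2%, overnight (16 hr) exposure, fluorescence at 460 and 530 nm after 405 nm excitation.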

[2] = qHTS assay to identify small molecule agonists of the RXR signaling pathway - cell viability counter screen (AID 1159529); also: nearly all actives have a fitted effect of over 50% in size; also: potency is read from the fitted curve at half-maximal effect;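 as to activity change, negative = cytotoxicity: HEK 293T cells carrying an RXR-alpha UAS beta-lactamase reporter; series mostly up to about 77 µM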
Procedure, shortened: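 Same-well viability check after the LiveBLAzer FRET read: CellTiter-Glo added, luminescence measured after 30 min at room temperature. Reporter HEK 293T cells had been treated with compounds for 16 hr following a 5 hr preincubation.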

[3] = qHTS assay to identify small molecule antagonists of the retinoid acid receptor (RAR) signaling pathway - cell viability counter screen (AID 1159551); also: nearly all actives have a fitted effect of over 35% in size
Procedure, shortened: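 Following overnight attachment, C3RL4 reporter cells received DMSO-dissolved compounds and then retinol (1 uM final). Six hours later at 37 C, ATP content was measured by CellTiter-Glo luminescence.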

[4] = qHTS assay to identify small molecule antagonists of the retinoic acid receptor (RAR) signaling pathway (AID 1159552; also: nearly all actives have a fitted effect of over 50% in size; also: potency is read from the fitted curve at half-maximal effect)
Procedure, shortened: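 Readout: luciferase luminescence, 30 min post-reagent at RT. Setup: C3RL4 RARE reporter cells, compounds plus retinol 1 uM final, 6 hr incubation at 37 C and 5% CO2.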

[5] = qHTS assay to identify small molecule agonists of the retinoic acid receptor (RAR) signaling pathway (AID 1159553)
Procedure, shortened: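 Cell line C3RL4, RARE luciferase reporter. Treatment: compounds in DMSO, 6 hr, 37 C, 5% CO2, after overnight plating. Detection: luminescence, 30 min RT after reagent.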

[6] = qHTS assay to identify small molecule antagonists of the estrogen related receptor (ERR) signaling pathway - cell viability counter screen (AID 1224818);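 also: series mostly up to about 46 µM; viability measured after 17.5 h of compound exposure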
Procedure, shortened: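 Here, ERR cells are plated at 2,000 cells per well, allowed 6 h to attach, and treated with compounds in DMSO for 17.5 h at 37 C. CellTiter-Fluor is then added and fluorescence read after 30 min.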

[7] = qHTS assay to identify small molecule antagonists of the estrogen related receptor signaling pathway with the pleiotropic PPARgamma coactivator (PGC) cell viability counter screen (AID 1224822;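 also: series mostly up to about 46 µM; viability read after 17.5 h compound exposure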)
Procedure, shortened: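 qHTS format, DMSO compound stocks pin-transferred onto PGC/ERR cells 6 h after plating; 17.5 h exposure at 37 C, then CellTiter-Fluor fluorescence.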

[8] = qHTS assay to identify small molecule agonists of the estrogen related receptor (ERR) signaling pathway (AID 1224820)
Procedure, shortened: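 Quantitative HTS of the LOPAC library used NTP ERR reporter cells treated 18 h at 37 C. Signal is luminescence after One-Glo addition and a 30 min room-temperature incubation.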

[9] = system: estrogen-related receptor alpha (ERRalpha) with PGC-1alpha coactivator, human; assay: qHTS assay to identify small molecule antagonists of the estrogen related receptor signaling pathway with the pleiotropic PPARgamma coactivator (PGC) (AID 1224821; calls by dose curve;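 also: series mostly up to about 46 µM; lower luminescence signal means antagonism of PGC/ERR signalling; nearly all actives have a fitted effect of over 50% in size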)
Procedure, shortened: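 Quantitative HTS for antagonism: PGC/ERR cells received compounds after 6 h attachment and were incubated 18 h at 37 C, with luminescence (One-Glo) as the endpoint.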

[10] = qHTS assay to identify small molecule agonists of the estrogen related receptor signaling pathway with the pleiotropic PPARgamma coactivator (PGC) (AID 1224823)
Procedure, shortened: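 Cell-based luciferase assay in the NTP-supplied PGC/ERR line, 2,000 cells/well; 18 h compound exposure at 37 C, luminescence after One-Glo.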
% is scaled to controls: 0 for no effect and ±100 for the full control effect.

CN1CCCC1
inactive: Potency [1] | Potency [2] | outcome [3] | Potency [4] | Potency [5]

O=C(O)c1ccccc1OP(=O)(O)O
inactive: Potency [1] | Potency [2] | outcome [3] | Potency [4] | Potency [5]

CCCCNC(=O)NCCCC
inactive: Potency [1] | Potency [2] | outcome [3] | Potency [4] | Potency [5]

CC/C=C\CC/C=C/CO
inactive: Potency [1] | Potency [2] | outcome [3] | Potency [4] | Potency [5]

CC(=O)Nc1ccc(S(N)(=O)=O)cc1
inactive: Potency [1] | Potency [2] | outcome [3] | Potency [4] | Potency [5]

COC(C)(C)CCCC(C)CC=O (centres undefined)
inactive: Potency [1] | Potency [2] | outcome [3] | Potency [4] | Potency [5]

CCOC(=O)c1c(C)n(C)c2ccc(O)cc12
inactive: Potency [1] | Potency [2] | outcome [3] | Potency [4] | Potency [5]

O=C(CCCN1CCN(c2ccccn2)CC1)c1ccc(F)cc1
inactive: Potency [1] | Potency [2] | outcome [3] | Potency [4] | Potency [5]

O=C1CCCN1C1CCCCC1
inactive: Potency [1] | Potency [2] | outcome [3] | Potency [4] | Potency [5]

CCN1CCC[C@H]1CNC(=O)c1c(O)c(Cl)cc(Cl)c1OC
inactive: Potency [1] | Potency [2] | outcome [3] | Potency [4] | Potency [5] | outcome [6] | outcome [7]

CCOC(=O)c1ccc(C)cc1
inactive: Potency [1] | outcome [3] | Potency [4] | Potency [5]

CCN(CC)CCNC(=O)c1cc(S(C)(=O)=O)ccc1OC
inactive: Potency [1] | Potency [2] | outcome [3] | Potency [4] | Potency [5] | outcome [6] | outcome [7]

c1ccc([C@H]2CN3CCSC3=N2)cc1
inactive: Potency [1] | Potency [2] | outcome [3] | Potency [4] | Potency [5] | outcome [6] | outcome [7]

O=C(c1ccccc1)C1CCCCC1
inactive: Potency [1] | outcome [3] | Potency [4] | Potency [5]

NS(=O)(=O)c1cc(C(=O)O)cc(N2CCCC2)c1Oc1ccccc1
inactive: Potency [1] | outcome [3] | Potency [4] | Potency [5]

Cc1ccc(=O)n(-c2ccccc2)c1
inactive: Potency [1] | Potency [2] | outcome [3] | Potency [4] | Potency [5] | outcome [6] | outcome [8] | outcome [9] | outcome [7] | outcome [10]

O=C1CCCCCCCCCCCN1
inactive: Potency [1] | outcome [3] | Potency [4] | Potency [5]

c1cnc(N2CCN(Cc3ccc4c(c3)OCO4)CC2)nc1
inactive: Potency [1] | Potency [2] | outcome [3] | Potency [4] | Potency [5] | outcome [6] | outcome [7]

NS(=O)(=O)c1cc(C(=O)NN2C[C@H]3[C@H]4CCC(C4)[C@H]3C2)ccc1Cl
inactive: Potency [1] | outcome [3] | Potency [4] | Potency [5]

NCCc1cnc[nH]1
inactive: Potency [1] | Potency [2] | outcome [3] | Potency [4] | Potency [5] | outcome [6] | outcome [7]

NC(=O)c1cn(Cc2c(F)cccc2F)nn1
inactive: Potency [1] | Potency [2] | outcome [3] | Potency [4] | Potency [5] | outcome [6] | outcome [7]

CN1CCC(=C2c3ccccc3CC(=O)c3sccc32)CC1
inactive: Potency [1] | Potency [2] | outcome [3] | Potency [4] | Potency [5] | outcome [6] | outcome [7]

CC[N+](C)(C)c1cccc(O)c1
inactive: Potency [1] | Potency [2] | outcome [3] | Potency [4] | Potency [5] | outcome [6] | outcome [7]

C[N+](C)(C)CCCCCC[N+](C)(C)C
inactive and 16.8 µM (active): Potency [4]
inactive: Potency [2] | outcome [3] | Potency [5] | outcome [6] | outcome [7]
inactive and 10.7 µM (active): Potency [1]

NC(=O)COCCN1CCN(C(c2ccccc2)c2ccc(Cl)cc2)CC1 (centres undefined)
inactive: Potency [1] | outcome [3] | Potency [4] | Potency [5]

OCCCC1CCCCC1
inactive: Potency [1] | outcome [3] | Potency [4] | Potency [5]

CN(C)CCCN1c2ccccc2CCc2ccc(Cl)cc21
inactive: Potency [1] | outcome [3] | outcome [8] | outcome [9] | outcome [10]
active: Potency [2] 38.9 µM

CC(C)c1cc2c(cc1S(=O)(=O)O)[C@@]1(C)CCC[C@@](C)(C(=O)O)[C@@H]1CC2
inactive: Potency [1] | outcome [3] | Potency [4] | Potency [5]

NCCCNCCSP(=O)(O)O
inactive: activation [1] 10.3% [at 6.98 µM] | activity change, negative = cytotoxicity [2] 8.34% [at 6.97 µM] | activity change, negative = cytotoxicity [3] 1.85% [at 8.39 µM] | activity, negative = inhibition [4] 8.45% [at 8.39 µM] | activation [5] -0.783% [at 8.36 µM] | outcome [6] | outcome [7]

O=C1CC2CC1C1CCCC21 (centres undefined)
inactive: Potency [1] | outcome [3] | Potency [4] | Potency [5]

CCOC(=O)Nc1ccc(NCc2ccc(F)cc2)nc1N
inactive: Potency [1] | Potency [2] | outcome [3] | Potency [4] | Potency [5] | outcome [6] | outcome [8] | outcome [9] | outcome [7] | outcome [10]

COc1ccc(CCN(C)CCCC(C#N)(c2cc(OC)c(OC)c(OC)c2)C(C)C)cc1OC (centres undefined)
inactive: Potency [1] | Potency [2] | outcome [3] | Potency [4] | Potency [5] | outcome [6] | outcome [7]

NS(=O)(=O)c1cc2c(cc1Cl)NC(C1CC3C=CC1C3)NS2(=O)=O (centres undefined)
inactive: Potency [1] | Potency [2] | outcome [3] | Potency [4] | Potency [5] | outcome [6] | outcome [7]

N[C@H](C(=O)O)c1ccc(O)cc1
inactive: Potency [1] | activity change, negative = cytotoxicity [3] 1.22% [at 19 µM] | activity, negative = inhibition [4] -7.38% [at 19 µM] | Potency [5]

COC(=O)[C@@H](N)Cc1ccc(O)c(O)c1
inactive: Potency [1] | Potency [2] | outcome [3] | Potency [4] | Potency [5] | outcome [6] | outcome [8] | outcome [9] | outcome [7] | outcome [10]

N=c1nc(N2CCCCC2)cc(N)n1O
inactive: Potency [1] | Potency [2] | outcome [3] | Potency [4] | Potency [5] | outcome [6] | outcome [7]

OC(CCN1CCCCC1)(c1ccccc1)C1CC2C=CC1C2 (centres undefined)
inactive: Potency [1] | Potency [2] | outcome [3] | Potency [4] | Potency [5] | outcome [6] | outcome [7]

NC(=O)Nc1ccccc1
inactive: Potency [1] | outcome [3] | Potency [4] | Potency [5]

O=C1NC(=O)[C@@]2(CCOc3ccc(F)cc32)N1
inactive: Potency [1] | Potency [2] | outcome [3] | Potency [4] | Potency [5] | outcome [6] | outcome [7]

CC(C)NCC(O)c1ccc(NS(C)(=O)=O)cc1 (centres undefined)
inactive: Potency [1] | Potency [2] | outcome [3] | Potency [4] | Potency [5] | outcome [6] | outcome [7]

N=C(N)c1ccccc1
inactive: Potency [1] | Potency [2] | outcome [3] | Potency [4] | Potency [5] | outcome [6] | outcome [7]

O=C(CCCN1CCC(O)(c2cccc(C(F)(F)F)c2)CC1)c1ccc(F)cc1
inactive: Potency [1] | Potency [2] | outcome [3] | Potency [4] | Potency [5] | outcome [6] | outcome [8] | outcome [9] | outcome [7] | outcome [10]

CCN(Cc1ccncc1)C(=O)C(CO)c1ccccc1 (centres undefined)
inactive: Potency [1] | Potency [2] | outcome [3] | Potency [4] | Potency [5] | outcome [6] | outcome [7]

Cc1[nH]c(=O)c(C#N)cc1-c1ccc2nccn2c1
inactive: Potency [1] | outcome [3] | Potency [4] | Potency [5] | outcome [6] | outcome [7]

C/C=C(\C)C#N
inactive: Potency [1] | outcome [3] | Potency [4] | Potency [5]

COC(=O)CCSCCC(=O)OC
inactive: Potency [1] | outcome [3] | Potency [4] | Potency [5]

O=C1OC(=O)C2CCCCC12 (centres undefined)
inactive: Potency [2] | outcome [3] | Potency [4] | Potency [5]

Cn1c(N)c(N=O)c(=O)n(C)c1=O
inactive: Potency [1] | outcome [3] | Potency [4] | Potency [5]

N=C(N)c1ccc(OCCCOc2ccc(C(=N)N)cc2)cc1
inactive: Potency [1] | outcome [3] | Potency [4] | Potency [5]

Cc1ccc(C#N)cc1
inactive: Potency [1] | outcome [3] | Potency [4] | Potency [5]

ClC(Cl)(Br)Br
inactive: Potency [2] | outcome [3] | Potency [4] | Potency [5]

Nc1ccc(S(=O)(=O)Nc2ccnn2-c2ccccc2)cc1
inactive: Potency [1] | activity change, negative = cytotoxicity [3] 2.06% [at 19 µM] | activity, negative = inhibition [4] -19.4% [at 19 µM] | Potency [5] | outcome [6] | outcome [7]

CN(C(=O)c1c(O)c2ccccc2n(C)c1=O)c1ccccc1
inactive: Potency [1] | outcome [3] | Potency [4] | Potency [5]

O=c1n(CCO)c(=O)n(CCO)c(=O)n1CCO
inactive: Potency [2] | outcome [3] | Potency [4] | Potency [5]

O=C1CCCC(=O)C1
inactive: Potency [2] | outcome [3] | Potency [4] | Potency [5]

CCCCCOC(=O)CCCCC
inactive: Potency [1] | outcome [3] | Potency [4] | Potency [5]

CCO/C([O-])=N/c1c[n+](N2CCOCC2)no1
inactive: Potency [1] | outcome [3] | Potency [4] | Potency [5] | outcome [6] | outcome [8] | outcome [9] | outcome [7] | outcome [10]

Cc1cc2c(cc1S(N)(=O)=O)S(=O)(=O)CCC2
inactive: Potency [1] | outcome [3] | Potency [4] | Potency [5]

NC(CSCC(=O)O)C(=O)O (centres undefined)
inactive: Potency [1] | outcome [3] | Potency [4] | Potency [5]
